Source: PubChem BioAssay (Tox21)
Several values for one entry are separate records, joined by “and”; a condition that tells them apart may be missing. Equal values may be shown once. Inconclusive results are not listed. Activity calls are given as the source filed them. Unless noted, calls follow the shape of the dose curve; as a rule, active = well fitted curve in the direction sought with a large enough effect in the repeat runs; inconclusive = weak or mixed curves; inactive = no such curve, though single readings can be large; an effect the other way counts as inactive or inconclusive.

What was measured:
[1] = qHTS assay to identify small molecule antagonists of the glucocorticoid receptor (GR) signaling pathway - cell viability counter screen (AID 720693); also: nearly all actives have a fitted effect of over 55% in size; also: potency is read from the fitted curve at half-maximal effect
[2] = qHTS assay to identify small molecule antagonists of the androgen receptor (AR) signaling pathway - cell viability counter screen (AID 743033; also: nearly all actives have a fitted effect of over 45% in size; also: potency is read from the fitted curve at half-maximal effect)
[3] = qHTS assay to identify small molecule antagonists of the androgen receptor (AR) signaling pathway using the MDA cell line - cell viability counter screen (AID 743041; also: nearly all actives have a fitted effect of over 45% in size; also: potency is read from the fitted curve at half-maximal effect)
Procedure, shortened: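 Cells were plated at 3,000 per well and left 5 h. Compounds in DMSO were then pinned in, followed by R1881. After 16 h at 37C, CellTiter-Fluor fluorescence gave viability.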

[4] = qHTS assay to identify small molecule antagonists of the thyroid receptor (TR) signaling pathway - cell viability counter screen (AID 743064); also: nearly all actives have a fitted effect of over 50% in size; also: potency is read from the fitted curve at half-maximal effect
Procedure, shortened: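 Plate GH3.TRE-Luc cells; incubate 4 h at 37 °C; add compound, then T3 to 1 nM final; incubate 23.5 h; add CellTiter-Fluor; incubate 30 min at 37 °C, 5% CO2; read fluorescence.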

[5] = qHTS assay for identifying genotoxic compounds that show differential cytotoxicity against isogenic chicken DT40 cell lines with known DNA damage response pathways - Rev3 mutant cell line (AID 743014); also: nearly all actives have a fitted effect of over 55% in size; also: potency is read from the fitted curve at half-maximal effect
[6] = qHTS assay for identifying genotoxic compounds that show differential cytotoxicity against isogenic chicken DT40 cell lines with known DNA damage response pathways - Rad54/Ku70 mutant cell line (AID 743015); also: nearly all actives have a fitted effect of over 60% in size; also: potency is read from the fitted curve at half-maximal effect
[7] = molecular target: Androgen receptor (Homo sapiens) (UniProt P10275); test: qHTS assay to identify small molecule antagonists of the androgen receptor (AR) signaling pathway (AID 743035; active = well fitted inhibition curve with a large enough effect in the signal ratio in the repeat runs, not every such curve was filed as active; the % refers to the signal ratio; also: potency is read from the fitted curve at half-maximal effect)
Chain of Androgen receptor (Homo sapiens) (P10275 whole entry, looked up): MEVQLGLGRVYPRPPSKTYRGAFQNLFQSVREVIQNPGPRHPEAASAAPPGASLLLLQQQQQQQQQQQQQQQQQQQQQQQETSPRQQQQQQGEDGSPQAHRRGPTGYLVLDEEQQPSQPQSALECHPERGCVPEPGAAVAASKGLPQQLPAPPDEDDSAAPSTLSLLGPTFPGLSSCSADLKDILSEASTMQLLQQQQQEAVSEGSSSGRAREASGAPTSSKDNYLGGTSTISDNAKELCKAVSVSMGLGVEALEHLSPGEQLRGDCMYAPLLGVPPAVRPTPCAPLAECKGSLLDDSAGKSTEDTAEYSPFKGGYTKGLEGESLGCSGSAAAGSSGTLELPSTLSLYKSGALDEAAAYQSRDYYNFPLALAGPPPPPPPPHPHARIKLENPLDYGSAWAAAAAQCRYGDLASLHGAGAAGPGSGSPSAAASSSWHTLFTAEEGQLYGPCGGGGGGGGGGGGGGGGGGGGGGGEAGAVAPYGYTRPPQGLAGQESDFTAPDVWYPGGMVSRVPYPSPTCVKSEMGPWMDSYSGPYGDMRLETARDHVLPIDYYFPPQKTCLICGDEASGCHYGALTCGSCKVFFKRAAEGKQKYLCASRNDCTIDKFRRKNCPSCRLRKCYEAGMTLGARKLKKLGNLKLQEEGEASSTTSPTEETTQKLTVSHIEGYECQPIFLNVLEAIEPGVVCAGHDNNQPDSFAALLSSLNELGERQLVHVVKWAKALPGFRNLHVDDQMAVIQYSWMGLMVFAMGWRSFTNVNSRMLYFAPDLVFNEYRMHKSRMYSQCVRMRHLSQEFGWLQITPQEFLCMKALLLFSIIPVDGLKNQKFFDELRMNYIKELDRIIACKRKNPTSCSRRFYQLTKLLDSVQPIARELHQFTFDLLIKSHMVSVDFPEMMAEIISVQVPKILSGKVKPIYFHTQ
Procedure, shortened: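 Fluorescence from a beta-lactamase FRET substrate (LiveBLAzer B/G, 2 h, room temperature) measured inhibition of R1881-stimulated signaling in GeneBLAzer AR-UAS-bla HEK293 cells exposed to compound for 16 h at 37C.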

[8] = molecular target: Androgen receptor (Homo sapiens) (UniProt P10275); test: qHTS assay to identify small molecule agonists of the androgen receptor (AR) signaling pathway (AID 743036; active = well fitted activation curve with a large enough effect in the signal ratio in the repeat runs, with a control signal flat, not every such curve was filed as active; the % refers to the signal ratio; also: potency is read from the fitted curve at half-maximal effect)
Procedure, shortened: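 Reporter line: GeneBLAzer AR-UAS-bla-GripTite (HEK293). Steps: plate cells, 4 h rest, add compounds, 16 h at 37C, add LiveBLAzer B/G substrate, 2 h at RT, read fluorescence.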

[9] = molecular target: Androgen receptor (Homo sapiens) (UniProt P10275); test: qHTS assay to identify small molecule agonists of the androgen receptor (AR) signaling pathway using the MDA cell line (AID 743040; also: nearly all actives have a fitted effect of over 20% in size); details: MDA-kb2 AR-luc cells, MMTV luciferase, 16 h; activity change: at 70.3 µM (top of the series), hits give high values
Procedure, shortened: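 Cells plated, 5 h at 37C/0% CO2; compound or DMSO pinned; 16 h at 37C; ONE-Glo added; luminescence measured after 30 min at room temperature. Reporter line: MDA-kb2 with MMTV-luciferase responsive to AR and GR.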

[10] = qHTS assay for identifying genotoxic compounds that show differential cytotoxicity against isogenic chicken DT40 cell lines with known DNA damage response pathways - wild type cell line (AID 743012); also: nearly all actives have a fitted effect of over 60% in size; also: potency is read from the fitted curve at half-maximal effect
Procedure, shortened: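 Wild type DT40, 300 cells/well, ~0.5 h settle at 37 C/5% CO2; compounds in DMSO added by pintool; 40 h at 37 C/5% CO2; CellTiter-Glo, 30 min RT; luminescence.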
% is scaled to controls: 0 for no effect and ±100 for the full control effect.

Nc1cccc2ccccc12
inactive: Potency [1] | Potency [2] | Potency [3] | Potency [4]

CN(C1CCCCC1)C1CCCCC1
inactive: Potency [1] | Potency [2] | Potency [7] | Potency [8] | Potency [9] | Potency [4]
active: Potency [5] 9.69 µM | Potency [6] 17.2 µM

NCCc1cc(O)c(O)cc1O
active: Potency [10] 23.7 µM
inactive: Potency [1] | Potency [2]

CCCCCCCCCCCCN(C)C
inactive: Potency [10] | Potency [5] | Potency [6] | Potency [3] | Potency [4]

CCOP(=S)(OCC)Oc1ccc(S(C)=O)cc1 (centres undefined)
inactive: Potency [1] | Potency [2] | Potency [3] | Potency [4]

C[C@]12CC[C@H]3[C@@H](CCC4=CC(=O)CC[C@@H]43)[C@@H]1CC[C@@H]2OC(=O)CCc1ccccc1
inactive: Potency [5] | Potency [6] | Potency [2] | Potency [3] | Potency [4]

O=C(O)C(F)(F)C(F)(F)C(F)(F)C(F)(F)C(F)(F)C(F)(F)C(F)(F)C(F)(F)F
inactive: Potency [1] | Potency [5] | Potency [6] | Potency [2]

O=C(NC(=O)c1cc(F)c(F)cc1Cl)Nc1cc(F)ccc1N1CCC(C(=O)O)CC1
inactive: Potency [1] | Potency [5] | Potency [6] | Potency [2] | Potency [3] | Potency [4]

CCCC[N+]1(C)[C@@H]2CC(OC(=O)[C@H](CO)c3ccccc3)C[C@H]1[C@@H]1O[C@@H]12 (some centres undefined)
inactive: Potency [1] | Potency [5] | Potency [6] | Potency [3] | Potency [4]

O=C(O)CCCOc1ccc(Cl)cc1Cl
inactive: Potency [1] | Potency [2] | Potency [9] | Potency [3] | Potency [4]

C=CC(C)(CCC=C(C)C)OC(=O)c1ccccc1N (centres undefined)
inactive: Potency [1] | Potency [2]

CC(=O)OC(c1ccccc1)C(Cl)(Cl)Cl (centres undefined)
inactive: Potency [1] | Potency [5] | Potency [4]

COc1cc(C[C@@H](C)N)c(OC)cc1Br
active: Potency [10] 70.4 µM | Potency [4] 62.8 µM
inactive: Potency [1] | Potency [2] | Potency [3]

Nc1ccc2c(c1)Cc1ccccc1-2
inactive: Potency [1] | Potency [2] | Potency [4]

COc1ccc2c(c1OC)C(=O)O[C@H]2[C@@H]1c2cc3c(cc2CCN1C)OCO3
inactive: Potency [1] | Potency [5] | Potency [6] | Potency [2] | Potency [7] | Potency [8] | Potency [9] | Potency [3] | Potency [4]

CN1CC[C@]23c4c5ccc(O)c4O[C@H]2[C@@H](O)C=C[C@H]3[C@H]1C5
inactive: Potency [1] | Potency [2] | Potency [7] | Potency [9] | Potency [3] | Potency [4]

CCCCNC(=O)OCC#CI
active: Potency [10] 3.05 µM and 611 nM | Potency [5] 1.36 µM and 1.22 µM | Potency [6] 2.72 µM and 969 nM | Potency [2] 12.2 µM and 19.5 µM | Potency [3] 60.8 µM | Potency [4] 6.82 µM and 4.33 µM

O=P(OCC(Br)CBr)(OCC(Br)CBr)OCC(Br)CBr (centres undefined)
active: Potency [10] 41.1 µM | Potency [5] 55.2 µM and 20.6 µM | Potency [6] 25.9 µM | Potency [7] 14 µM | Potency [4] 43.8 µM and 51.7 µM
inactive: Potency [8] | Potency [9] | Potency [3]

CC(C)(C)N(NC(=O)c1ccc(Cl)cc1)C(=O)c1ccccc1
inactive: Potency [1] | Potency [2] | Potency [8] | Potency [9] | Potency [3]
active: Potency [6] 43 µM | Potency [4] 3.42 µM

O=[N+]([O-])/C=C/c1ccccc1
inactive: Potency [3]
active: Potency [4] 13.9 µM and 9.69 µM

C[C@]12C=CC3=C4CCC(=O)C=C4CC[C@H]3[C@@H]1CC[C@@H]2O
active: Potency [1] 24.4 µM | Potency [5] 68.1 µM | Potency [6] 60.7 µM | Potency [8] 0.0027 µM | activity change [9] 189%
inactive: Potency [2] | Potency [4]

COC(=O)C1(O)c2ccccc2-c2ccccc21
inactive: Potency [1] | Potency [6] | Potency [2] | Potency [7] | Potency [8] | Potency [9] | Potency [4]

NC(=S)c1c(Cl)cccc1Cl
inactive: Potency [1] | Potency [2] | Potency [4]

CCCN(CCC)C(=O)Cc1c(-c2ccc(Cl)cc2)nc2ccc(Cl)cn12
inactive: Potency [1] | Potency [5] | Potency [6] | Potency [2] | Potency [3]

C[C@H]1[C@@H]2Cc3ccc(O)cc3[C@@]1(C)CCN2C
inactive: Potency [1] | Potency [2] | Potency [3] | Potency [4]

O=S(=O)(c1ccccc1)c1ccccc1
inactive: Potency [1] | Potency [5] | Potency [6] | Potency [2] | Potency [3]

[Cl-].[Cl-].[Hg+2]
active: Potency [10] 841 nM and 3.84 µM and 193 nM | Potency [5] 2.66 µM and 1.92 µM and 386 nM | Potency [6] 1.68 µM and 1.36 µM and 217 nM | Potency [2] 9.52 µM and 1.54 µM and 9.77 µM | Potency [3] 24.8 µM and 54.2 µM and 61.1 µM | Potency [4] 1.33 µM and 1.36 µM and 243 nM

CC(C)c1ccc(OP(=O)(Oc2ccc(C(C)C)cc2)Oc2ccc(C(C)C)cc2)cc1
inactive: Potency [1] | Potency [2]
active: Potency [5] 61.6 µM and 27.3 µM | Potency [6] 69.1 µM and 54.5 µM and 21.7 µM | Potency [4] 54.9 µM and 68.6 µM and 30.6 µM

Cc1cccc(C)c1NC1=NCCCS1
inactive: Potency [1] | Potency [5] | Potency [4]

CCOc1cccc(C2(N3CCN(c4ccccc4)CC3)CCC(C)CC2)c1 (centres undefined)
inactive: Potency [1] | Potency [10] | Potency [2] | Potency [3]
